PglD inh = blocks C. jejuni PglD acetyltransferase activity. purified PglD enzyme, DTNB colorimetric CoA detection. 360,000 compounds, 0.098% hits. inhibition, % at 12.5 µM. AID 602405; in the data active = inhibition above about 16%, passing the limit was not always enough
F508del corr = correctors of CFTR F508del function in bronchial epithelial cells; CFBE cells, YFP halide quenching; stimulated with forskolin plus potentiator P3; % fluorescence drop versus neutral controls; activity (quench increase), % at 7.58 µM; 350,000 compounds, 0.36% hits; AID 720511;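 active = mean added fluorescence quench of at least 8% versus neutral control, with both replicates also reaching 8%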;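 note: cells transiently co-express mutant CFTR-F508del with the halide-sensitive YFP; corrector assay measuring rescue of mutant channel to the surface after 24 h compound exposure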
C2C12 statin = suppressors of simvastatin-induced myotoxicity in C2C12 myotubes. rescue of ATP level, % at 7.49 µM. 330,000 compounds, 0.78% hits. ATP luminescence, 48 h; scaled: DMSO 0, geranylgeraniol control 100;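 active = mean ATP rescue above about 67%, or every replicate alone reaching that limit, limit read from the data, passing the limit was not always enough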;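 note: myotubes were challenged with 10 µM simvastatin during compound exposure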
ARNT-TACC3 inh = disrupts binding between human ARNT and TACC3. 390,000 compounds, 0.66% hits. AID 623870. inhibition, % at 9.99 µM. Q9Y6A5. AlphaScreen His-ARNT PAS-B/GST-TACC3 binding, luminescence; TACC3 fragment carries E629A point mutation;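 active = mean inhibition of replicates at least 50% and at least half of replicates each reaching 50%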
ARNT Alpha ctr-1 = counter-screen for ARNT/TACC3 inhibitors: AlphaScreen artifacts; His-ARNT PASB-GST AlphaScreen artifact counter-screen, luminescence; 1,200 compounds, 50% hits; AID 651705; shares compounds with ARNT-TACC3 inh; AC50, µM (highest dose often 68 µM);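 active = every separate test run was called active for a drop in luminescence, with AC50 within twice the top valid dose, actives reach about 71 µM in these data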
ARNT Alpha ctr-2 = AlphaScreen artifact flagged for ARNT-TACC3 inhibitors; shares compounds with ARNT-TACC3 inh; Dual-tagged His-ARNT PASB-GST AlphaScreen artifact counter-screen; AC50, µM; 45 compounds, 70% hits; AID 720564;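 active = luminescence drop, with half-maximal potency fitted within twice the sample's top valid dose, cut at about 70 µM in these data; inactive = the rest, including signal moving the wrong way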
Hits are given with their value; – = inactive; · = no result shown; + = active, no number. Hits are enriched below; roughly 1.4% of the tested compounds scored in any of these assays.

SMILES	PglD inh	F508del corr	C2C12 statin	ARNT-TACC3 inh	ARNT Alpha ctr-1	others
COc1ccc([Si](C)(C)[C@@H]2[C@@H](CCO)O[C@]3(C(=O)N4c5c(cc(OC)cc53)C(C)=CC4(C)C)[C@H]2C)cc1	–	–	·	52	9µM
O=C(Nc1nc(-c2ccccn2)cs1)c1cc(Cl)ccc1[N+](=O)[O-]	·	–	·	58	18µM
c1ccc(-c2cnc(Nc3nc(-c4ccccn4)nnc3-c3ccccc3)s2)cc1	·	·	·	·	2.6µM
COc1ccc2nc(C)cc(Nc3ccc(C)cc3)c2c1	–	–	–	–	·
O=C(N[C@H]1CC[C@@H](CCn2cc(-c3ccccc3)nn2)O[C@@H]1CO)c1cnccn1	–	–	–	+	–
C[C@@H]1CN([C@@H](C)CO)C(=O)Cc2cc(NC(=O)Nc3cccc4ccccc34)ccc2O[C@@H]1CN(C)Cc1ccc(C(=O)Nc2ccccc2N)cc1	·	–	·	·	·
CCC(=O)NC(c1cc(Cl)c2cccnc2c1O)C1CC1 (configuration not stated)	–	–	–	58	37µM
O=C(NCC[C@H]1CC[C@H](NC(=O)C2CCC2)[C@H](CO)O1)c1cc(Cl)cc(Cl)c1	–	–	–	–	·
Cc1ccccc1Oc1nc(-c2ccccn2)nc2ccccc12	–	–	–	51	–
O=C(C[C@H]1CC[C@@H](NC(=O)c2ccccc2)[C@H](CO)O1)Nc1ccc(-c2ccccc2)cc1	–	–	–	51	–
Cc1ccc(-n2c(SCC(N)=O)nnc2-c2ccccn2)cc1	–	·	–	55	–
O=C(c1cc(-c2ccccc2)on1)N1CCC(CO)CC1	·	·	·	·	–
O=C(Nc1ncc2ccccc2n1)c1cc(-c2ccccc2)on1	·	·	·	·	–
Nc1ccc2nc(-c3ccccn3)[nH]c2c1	–	·	–	46	45µM
O=C(c1cc(-c2ccccc2)on1)N1CCN(c2ccncc2)CC1	·	·	·	·	–
O=[N+]([O-])c1cc([N+](=O)[O-])c2cccnc2c1Oc1ccccc1O	–	·	·	–	·
CC(C)NC(=O)N(C)C[C@@H]1Oc2cc(C#CC3CC3)ccc2S(=O)(=O)N([C@@H](C)CO)C[C@H]1C	–	–	–	–	·
c1ccc(CSc2ccc(-c3ccccn3)nn2)nc1	·	–	·	64	9.1µM
C[C@@H]1CN([C@@H](C)CO)C(=O)Cc2cc(NS(=O)(=O)c3ccccc3)ccc2O[C@H]1CN(C)C	–	–	–	–	·
CC(C)CC#Cc1ccc2c(c1)O[C@H](CN(C)C(=O)Nc1ccccc1)[C@H](C)CN([C@H](C)CO)S2(=O)=O	–	–	–	–	·
COC(=O)c1cn(CCNC(=O)[C@H](Cc2ccccc2)NS(=O)(=O)c2ccc(C)cc2)nn1	·	–	·	·	·
COc1ccc(S(=O)(=O)Nc2ccc3c(c2)C(=O)N([C@@H](C)CO)C[C@@H](C)[C@@H](CN(C)C(=O)Cc2ccccc2)OCCCC[C@@H](C)O3)cc1	–	–	·	–	·
Cc1cccc(S(=O)(=O)N2[C@@H]3c4cccc(=O)n4C[C@H]2[C@H](CO)[C@H]3C(=O)NC2CCC2)c1	–	–	–	–	·
C[C@@H]1CN([C@H](C)CO)C(=O)c2cccc(NC(=O)C3CCCCC3)c2O[C@H]1CN(C)C(=O)Nc1cccc2ccccc12	–	–	–	–	·
CCCC(=O)NC(c1ccc(N(C)C)cc1)c1ccc2cccnc2c1O (configuration not stated)	–	9.8	–	60	18µM
SMILES	PglD inh	F508del corr	C2C12 statin	ARNT-TACC3 inh	ARNT Alpha ctr-1	others
Cc1cc(NC(c2ccc(Cl)cc2)c2ccc3cccnc3c2O)no1 (configuration not stated)	–	·	–	55	10µM
COCCn1c(CCc2ccccc2)n[nH]c1=S	·	·	·	–	·
Cc1ccc(O)c(NC(=O)c2cc(-c3ccc(F)cc3)on2)c1	–	–	–	·	·
CCOc1cc(C(=S)N2CCOCC2)ccc1OC(=O)c1ccccc1	–	–	–	–	·
COCC(=O)N(C)C[C@@H]1Oc2ncc(C#CC(C)(C)O)cc2C(=O)N([C@H](C)CO)C[C@H]1C	–	–	–	–	·
CCN(CC)C(=O)CSc1nnc(-c2ccccn2)n1-c1ccc(C)c(C)c1	–	·	–	52	–
O=C(N/N=C1/CCS(=O)(=O)c2ccc(F)cc21)c1cccnc1	–	–	–	–	·
CCCN(C)C[C@@H]1OCCCC[C@@H](C)Oc2ccc(NS(=O)(=O)c3ccc(C)cc3)cc2C(=O)N([C@H](C)CO)C[C@H]1C	·	–	·	·	·
COc1ccccc1NC(=O)CSc1n[nH]c(-c2ccccn2)n1	·	–	–	61	11µM
Nc1cc2cccnc2cc1Cl	–	–	–	53	–
Cc1cccc(Oc2nc(-c3ccccn3)nc3ccccc23)c1	–	–	–	65	–
O=C(COc1ccc([N+](=O)[O-])cc1)Nc1nc(-c2ccccn2)cs1	–	–	–	63	48µM
C[C@H](CO)N1C[C@H](C)[C@@H](CN(C)Cc2ccc(C(=O)O)cc2)Oc2ccc(NC(=O)c3ccncc3)cc2C1=O	–	–	–	–	·
Cc1ccc(C(=O)Nc2nc(-c3ccccc3)cs2)o1	·	·	·	·	·	ARNT Alpha ctr-2=–
O=C(c1ccc2ncsc2c1)N1CCCCC1	–	–	·	–	·
O=S(=O)(c1ccccc1)N1C[C@H]2[C@@H](c3ccccc31)[C@@H](CO)N2Cc1ccccn1	–	–	–	27	–
COc1cc(C2C3=C(COC3=O)Oc3cc4c(cc32)OCO4)ccc1OC(C)=O (configuration not stated)	·	–	·	–	·
Cc1cc(C)cc(N(C(=O)c2csnn2)C(C(=O)NC2CCCCC2)c2ccccn2)c1 (configuration not stated)	–	–	–	·	·
O=C(c1cc(-c2ccccc2)on1)N1CCC(N2CCCC2)CC1	·	·	·	·	–
COCCn1c(-c2ccccc2)nc2ccccc21	–	·	–	–	·
CCC(=O)NC(c1cc(Cl)c2cccnc2c1O)C(C)C (configuration not stated)	–	–	–	54	69µM
O=C(Nc1ncc(-c2ccccc2)o1)c1cc(-c2ccccc2)on1	·	·	·	·	–
O=C(C[C@H]1C=C[C@@H](NS(=O)(=O)c2ccccc2)[C@@H](CO)O1)N1CCC(Cc2ccccc2)CC1	·	–	·	·	·
CC(=O)c1cccc(-c2ccc3c(=O)[nH]c(Nc4ccccc4)cc3c2)c1	–	–	–	33	–
CC(C)Cc1nnc(NC(=O)c2cccc(S(=O)(=O)N3CCOCC3)c2)s1	–	–	–	·	·	ARNT Alpha ctr-2=–
Cc1ccc(S(=O)(=O)NC(=O)c2cc(C)n(CCCn3ccnc3)c2C)cc1	–	·	–	53	–
CCOC(=O)c1nn(-c2ccc(C)cc2)c(C)c1C(C)=O	–	·	–	–	·
N#C[C@@H]1[C@@H](c2ccc(-c3ccc(F)cc3)cc2)[C@H](CO)N1c1nc(-c2ccccc2)cs1	–	–	–	56	58µM
O=C(NCCCn1ccnc1)c1ccc2nccnc2c1	–	–	·	58	–
